Measured values taken from PubChem BioAssay AID1706 (The Scripps Research Institute Molecular Screening Center, 2009).
Among all 290,000 compounds or so, about 400 (0.14%) were called active. Cut-off read from the data, not from the text of the source: active = inhibition above about 12%; inactive = the rest. Shown is part of a subset that was picked to be rich in actives.

What follows are molecules tested against Replicase polyprotein 1ab (Severe acute respiratory syndrome coronavirus) (UniProt P0C6X7) (assay: SARS-CoV 3CLpro protease inhibitors, primary screen, biochemical, quenched FRET (AID 1706)). Conditions: recombinant SARS-CoV 3CLpro, quenched FRET peptide cleavage; at 6 µM; active compounds read high.
`Cc1cc(C)cc(C(=O)NCCN2CCOCC2)c1` was tested, and the inhibition was -2.25% (inactive).
In the case of `COc1cccc(CNC(=O)CN(C)S(=O)(=O)c2ccc3c(c2)c(=O)n(C)c(=O)n3C)c1`, the inhibition is reported as 0.08% (inactive).
With `Cc1ccc(OCC(=O)Nc2cccc3c2CCCC3)cc1C` the inhibition was -0.37% (inactive).
In the case of `COC(=O)COc1cccc2c(=O)n(CC(=O)NCCc3ccc(OC)c(OC)c3)ccc12`, the inhibition is reported as 4.26% (inactive).
For `CCNS(=O)(=O)c1ccc(CCC(=O)N2CCN(c3cc(Cl)ccc3C)CC2)cc1`, the inhibition was 0.81% (inactive).
With `Cc1cccc[n+]1CC(=O)c1ccccc1` the inhibition was 3.16% (inactive).
`O=C(O)c1ccccc1CSc1nc2ccccc2s1` was tested, and the inhibition was 9.25% (inactive).
With `CC(=O)c1c(C)n(C(C)C)c2ccc(O)cc12` the inhibition was -1.9% (inactive).
In the case of `O=C1CCC(=O)N(c2ccccc2)N1`, the inhibition is reported as 2.8% (inactive).
For `CCN(CC(=O)NCC(=O)Nc1cccc(C)c1C)Cc1ccccc1`, the inhibition was -2.94% (inactive).
For `Cc1ccc(S(=O)(=O)N(CC(=O)NCc2ccco2)c2ccccc2C)cc1`, the inhibition was -1.63% (inactive).
For `COc1cc(C(=O)NCCOC(=O)c2cccc(N(C)C)c2)cc(OC)c1OC`, the inhibition was 0.81% (inactive).
With `CCOc1ccc(OCCSc2nc3ccccc3n2CC(=O)O)cc1` the inhibition was 1.7% (inactive).
With `C=C(C)COc1ccc(-c2n[nH]c(C)c2-c2ccccc2OC)c(O)c1` the inhibition was 11.1% (inactive).
In the case of `Cc1ccc2cccc(OCCCOc3ccccc3CO)c2n1`, the inhibition is reported as -3.15% (inactive).
For `CC1CCN(Cc2nc3c(c(=O)n(C)c(=O)n3C)n2CCc2ccccc2)CC1`, the inhibition was 0.08% (inactive).
With `CC(Oc1ccccc1)C(=O)Nc1c2c(nn1-c1ccccc1)CS(=O)C2` (stereo not given) the inhibition was -1.62% (inactive).
In the case of `O=C(CCc1nnc2ccc(NCc3ccccc3Cl)nn12)NCC1CCN(C2CCCC2)C1` (stereo not given), the inhibition is reported as 2.8% (inactive).
In the case of `COc1ccc(-c2nn(-c3ccccc3)cc2/C=C\C(=O)Nc2ccc(C(=O)O)cc2)cc1`, the inhibition is reported as 7.15% (inactive).
In the case of `Cc1c(C(=O)NCC(c2ccco2)N2CCCC2)oc2ccc(Cl)cc12` (stereo not given), the inhibition is reported as -1.9% (inactive).
For `Cc1noc(NS(=O)(=O)c2ccc(NC(=O)c3oc4ccc(F)cc4c3C)cc2)c1C`, the inhibition was 9.19% (inactive).
In the case of `COc1ccc(NC(=O)c2ccccc2[N+](=O)[O-])cc1OC`, the inhibition is reported as 3.06% (inactive).
`O=C(COC(=O)c1cc(=O)[nH]c2ccccc12)Nc1nc(-c2cccc(Br)c2)cs1` was tested, and the inhibition was 2.23% (inactive).
For `COc1ccc(C(CCN(Cc2ccc(OC)c(OC)c2)C(=O)CCl)c2ccccc2)cc1` (stereo not given), the inhibition was 34.5% (active).
`COc1ccc(CCNC(=O)/C(C#N)=C2\N=C(NC(=O)c3cccs3)c3ccccc32)cc1` was tested, and the inhibition was 1.64% (inactive).
For `O=C(Nc1ccc(S(=O)(=O)NCC2CCCO2)cc1)c1ccc(F)cc1` (stereo not given), the inhibition was -0.56% (inactive).
With `COC(=O)c1ccc(COC(=O)c2cnc(Cl)c(Cl)c2)cc1` the inhibition was 7.32% (inactive).
In the case of `COc1ccccc1NC(=O)N1CCCC1C(=O)NCc1cccs1` (stereo not given), the inhibition is reported as -2.73% (inactive).
In the case of `Cc1coc2c1c(C)cc1oc(=O)c(CC(=O)NCC(=O)N[C@H](C(=O)O)C(C)C)c(C)c12`, the inhibition is reported as 2.83% (inactive).
In the case of `CN(CC(=O)N1CCN(c2ccccc2)CC1)S(=O)(=O)c1cccs1`, the inhibition is reported as 2.74% (inactive).
In the case of `CCc1nonc1NC(=O)c1oc2ccc(Cl)cc2c1C`, the inhibition is reported as -1.85% (inactive).
For `N#Cc1ncc(C(F)(F)F)cc1Oc1cccnc1`, the inhibition was 4% (inactive).
`O=C(Cc1ccc(Br)cc1)NCCN1CCOCC1` was tested, and the inhibition was -3.15% (inactive).
In the case of `CN(C)Cc1c(C(=O)N/N=C/c2ccccc2OCc2ccc(F)cc2)nnn1-c1nonc1N`, the inhibition is reported as 0.8% (inactive).
`COc1cc(/C=C(\C#N)c2nc3ccccc3[nH]2)ccc1O` was tested, and the inhibition was -3.33% (inactive).
For `CN(Cc1ccccc1)C(=O)c1cccc(C(=O)N(C)Cc2ccccc2)c1`, the inhibition was -1.52% (inactive).
For `COC(=O)C1=CN(c2ccc(F)c(F)c2)C=C(C(=O)OC)C1c1ccc([N+](=O)[O-])cc1`, the inhibition was 1.13% (inactive).
`CCOc1ccc(OCc2cccc(C(=O)N(CC)CC)c2)cc1` was tested, and the inhibition was -3.35% (inactive).
With `CC1(C)N=C(c2ccccn2)C(C)(C)N1O` the inhibition was -1.96% (inactive).
`COC(=O)COc1cccc2c(=O)n(CC(=O)NCc3ccccc3)ccc12` was tested, and the inhibition was 12.8% (active).
`O=C(NCCCN1CCCCC1)C1CCCN(c2ncnc3c2nc2n3CCCCC2)C1` (stereo not given) was tested, and the inhibition was 1.81% (inactive).
For `O=C(NC(Cc1ccccc1)C(=O)O)/C(=C\c1ccccc1)NC(=O)c1ccco1` (stereo not given), the inhibition was 1.59% (inactive).
With `Cc1ccc2c(c1)sc1ncc(NC(=O)c3ccccc3)c(=O)n12` the inhibition was -0.46% (inactive).
In the case of `O=c1cc(-c2ccccc2)nc(N2CCCCC2)[nH]1`, the inhibition is reported as 3.63% (inactive).
With `O=C(COC(=O)CCCNC(=O)c1ccc(Cl)cc1)Nc1cc(Cl)ccc1Cl` the inhibition was -4.18% (inactive).
For `Cc1ccc(-c2nc(-c3cccnc3)sc2CC(=O)Nc2ccc(C)c(Cl)c2)cc1`, the inhibition was -0.63% (inactive).
For `Cc1ccc(CNC(=O)C2(C(F)(F)F)C/C(=C\Cc3ccccc3)CCCO2)o1` (stereo not given), the inhibition was 2.14% (inactive).
In the case of `Cc1oc2c(F)c(F)c(F)c(F)c2c1S(=O)(=O)Nc1cccc(C(F)(F)F)c1`, the inhibition is reported as 17.6% (active).
In the case of `O=C(NCCCN1CCCCC1)C1CC(=O)N(CCc2ccccc2)C1` (stereo not given), the inhibition is reported as -1.63% (inactive).
`Cc1ccc(OCC(=O)Nc2ccc(C(=O)O)cc2NC(=O)COc2ccc(C)c(C)c2)cc1C` was tested, and the inhibition was 14.3% (active).
For `CCc1nnc(NC(=O)[C@@H](NC(=O)c2cccc(C)c2)C(C)C)s1`, the inhibition was 4.69% (inactive).
For `CC(C)c1ccc(N(C(=O)c2ccco2)C(C(=O)NC2CCCC2)c2cccnc2)cc1` (stereo not given), the inhibition was 50.8% (active).
In the case of `COc1ccc(C(=O)NCCCN2CCOCC2)cc1Br`, the inhibition is reported as 0.44% (inactive).
With `Nc1ncc(CN2CCCC(C(=O)Nc3ccc(-c4ccco4)cc3)C2)cn1` (stereo not given) the inhibition was -4.02% (inactive).
For `COc1ccc(C(=O)NC(=S)N2CCNC(=O)C2CC(=O)OC(C)C)cc1` (stereo not given), the inhibition was 0.58% (inactive).
`Cn1nc(-c2ccc(N3CCOCC3)c(NC(=O)c3ccccc3)c2)c2ccccc2c1=O` was tested, and the inhibition was -4% (inactive).
With `O=C1C(=O)N(CC2COc3ccccc3O2)c2ccccc21` (stereo not given) the inhibition was 23.4% (active).
With `CC(C)CCN1CCN(Cc2cn[nH]c2C2CCCCC2)CC1CCO` (stereo not given) the inhibition was 1.66% (inactive).
In the case of `O=C(CN1CCC(NC(=O)Nc2ccccc2)CC1)Nc1cccc([N+](=O)[O-])c1`, the inhibition is reported as -2.45% (inactive).
In the case of `COc1ccccc1C(=O)NCc1nnc(SC(C)C(=O)Nc2nccs2)n1C` (stereo not given), the inhibition is reported as 1.41% (inactive).
For `CCOC(=O)CN(Cc1ccc(OC)c(OC)c1)S(=O)(=O)c1ccc(OC)cc1`, the inhibition was 4.93% (inactive).
In the case of `Cc1ccc(CS(=O)Cc2ccc(C(=O)N3CCOCC3)o2)cc1` (stereo not given), the inhibition is reported as -1.35% (inactive).
`CCN1CCN(C(=O)Cn2nc(C)n3c(cc4c(OC)cccc43)c2=O)CC1` was tested, and the inhibition was -4.38% (inactive).
For `C=C(C)COc1ccc(-c2n[nH]c(C)c2-c2ccccc2)c(O)c1`, the inhibition was 14.1% (active).
In the case of `Cc1cc(C)nc(NS(=O)(=O)c2ccc(N/C=C\C(=O)c3cccs3)cc2)n1`, the inhibition is reported as 6.43% (inactive).
With `Fc1ccccc1/C=N/Nc1cc(N2CCCCC2)ncn1` the inhibition was 0.22% (inactive).
`CCOC(=O)c1cc(C(=O)Nc2ccc(S(=O)(=O)Nc3ccc(OC)cc3)cc2)nn1C` was tested, and the inhibition was -1.42% (inactive).
With `CN(C(=O)CCNC(=O)Cn1ccc2ccccc2c1=O)c1ccc(Br)cc1` the inhibition was 1.62% (inactive).
For `Cc1cccc([C@@H]2[C@@H]3C(=O)N(Cc4ccccc4)C(=O)[C@@H]3[C@]3(C)C(=O)N(c4ccc(Br)cc4)C(=O)N23)c1`, the inhibition was -2.23% (inactive).
With `O=C(Nc1ccc(S(=O)(=O)N2CCCCC2)cc1)C1CC(=O)N(c2ccc(F)cc2)C1` (stereo not given) the inhibition was 1.61% (inactive).
`CCOc1ccc(-c2n[nH]c(C)c2-c2ccccn2)c(O)c1` was tested, and the inhibition was 3.95% (inactive).
`O=S(=O)(Nc1ccccc1)c1ccc(NS(=O)(=O)c2cccs2)cc1` was tested, and the inhibition was 2.66% (inactive).
For `CC(=O)c1ccc(S(=O)(=O)N2CCC(Oc3ccc(-n4cnnn4)cc3)CC2)cc1`, the inhibition was -1.99% (inactive).
`COCC1CCN(C(=O)c2ccc3oc(Cc4ccccc4)nc3c2)C1` (stereo not given) was tested, and the inhibition was 1.1% (inactive).
`Cc1ccc(-c2nn(-c3ccccc3)cc2C(=O)Nc2cccc(S(=O)(=O)N3CCOCC3)c2)cc1` was tested, and the inhibition was 1.75% (inactive).
`COc1ccccc1N(C(=O)Cn1nnc2ccccc21)C(C(=O)NCc1ccco1)c1ccc(C)o1` (stereo not given) was tested, and the inhibition was 20.2% (active).
With `Cc1ccc2c(c1)C1CN(C)CCC1N2S(=O)(=O)c1ccc(Oc2ccc([N+](=O)[O-])cc2)cc1` (stereo not given) the inhibition was 0.21% (inactive).
For `COc1ccc2cc(CCl)c(Cl)nc2c1`, the inhibition was -3.78% (inactive).
For `COc1cccc(CN(C)CC(O)COC(c2ccccc2)c2ccccc2C)c1` (stereo not given), the inhibition was -1.74% (inactive).
In the case of `CCCCCCCCCCCCN1C(=O)CSC1c1cccnc1` (stereo not given), the inhibition is reported as 0.63% (inactive).
In the case of `COc1ccc(S(=O)(=O)c2c[nH]c(=S)[nH]c2=O)cc1Cl`, the inhibition is reported as -1.78% (inactive).
With `CC(C)c1ccccc1OCC(O)CN(CC(O)COc1cccc2ccccc12)C(C)C` (stereo not given) the inhibition was 3.86% (inactive).
`CCCCNC(=O)N(O)C1N(/N=C/c2ccccc2O)C(=S)SC1(C)C` (stereo not given) was tested, and the inhibition was 4.34% (inactive).
`CC(C)CCn1cnc2c1c(=O)n(CC(=O)NC(N)=O)c(=O)n2Cc1ccccc1` was tested, and the inhibition was 2.02% (inactive).
`O=C(Nc1ccc(Cl)c(Cl)c1)c1ccccc1NC(=O)C1CC=CCC1C(=O)O` (stereo not given) was tested, and the inhibition was 4.04% (inactive).
